In the supplement of paper PMC10849652:
Of roughly 7,900 targets only a part is listed; those with a hit were picked by preference. About 0.6% of all pairs of compound and target were hits. Unmarked numbers belong to inactive results.

What was measured:
Experiment in all cases: log2 fold change, soluble protein after heating vs DMSO (PISA); higher = thermal stabilisation; K562 cells, 10 uM, 30 min; active = over 0.2 and 3.5 SD of the protein, either way, in both replicates (recomputed)
erlotinib = compound: C#Cc1cccc(Nc2ncnc3cc(OCCOC)c(OCCOC)cc23)c1 [erlotinib]
Outline: (§1)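 Soluble protein was quantified by TMTpro 16plex LC-MS/MS after channel sums were equalised. It was obtained as the supernatant after 21,000xg for 90 min from pooled aliquots of K562 cells (2×10^6 cells/mL, 10 μM compound, 30 min) heated for 3 min across 48°C-58°C and extracted in PBS with 0.5% NP-40 at 4°C. Thermal stability values are relative to control samples and come from duplicates. They are given as log2 fold changes.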

[1] = compound: C/C(=N\NC(=O)C1=CC(=CC=C1)S(=O)(=O)N2CCOCC2)/C3=C(C=CC(=C3)Cl)O
Outline: as §1

[2] = compound: C1=CC(=C(C=C1Cl)C2=NC3=NC=CN=C3C(=N2)NC4=CC=NC=C4)F
Outline: as §1

[3] = compound: C1=CC(=CC=C1C2=NC3=C(N2)C=C(C=C3)C(=O)N)OC4=CC=C(C=C4)Cl
Outline: as §1

[4] = compound: C1=CC2=C(C=CC(=C2)/C=C\3/C(=O)NC(=NCC4=CC=CS4)S3)N=C1
Outline: as §1

[5] = compound: C1=CC2=NC=CN=C2C=C1/C=C/3\C(=O)NC(=O)S3
Outline: as §1

[6] = compound: C1=CC=C(C=C1)C2=NC(=C(N2)C3=CC=NC=C3)C4=CC(=C(C=C4)Cl)O
Outline: as §1

[7] = compound: C1=CC=C2C(=C1)C3=NNC4=CC=CC(=C43)C2=O
Outline: as §1

[8] = compound: C1CCN(C1)C(=O)NC2=CC=CC(=C2)NC3=NC=C(C(=N3)NCCC4=CN=CN4)Br
Outline: as §1

[9] = compound: C1CN(CCC1(CC2=CC=C(C=C2)Cl)N)C3=NC=NC4=C3C=CN4
Outline: as §1

IRAK-1-4 Inhibitor I = compound: C1COCCN1CCN2C3=CC=CC=C3N=C2NC(=O)C4=CC(=CC=C4)[N+](=O)[O-] [IRAK-1-4 Inhibitor I]
Outline: as §1

ibrutinib = compound: C=CC(=O)N1CCC[C@@H](n2nc(-c3ccc(Oc4ccccc4)cc3)c3c(N)ncnc32)C1 [ibrutinib]
Outline: as §1

[10] = compound: CC(=O)c1cnc2ccc(-c3cc(Cl)c(O)c(Cl)c3)nc2c1N[C@H]1CC[C@H](CN(C)C)CC1
Outline: as §1

ralimetinib = compound: CC(C)(C)Cn1c(N)nc2ccc(-c3[nH]c(C(C)(C)C)nc3-c3ccc(F)cc3)nc21 [ralimetinib]
Outline: as §1

[11] = compound: CC(C)(O)CC(=O)NCCn1ccc2ncnc(Nc3ccc(Oc4cccc(C(F)(F)F)c4)c(Cl)c3)c21
Outline: as §1

[12] = compound: CC(C)C1=C2N=C(C=C(N2N=C1)NCC3=CC=CC=C3)NCCCCCCN
Outline: as §1

[13] = compound: CC(C)C[C@@H](C=O)NC(=O)[C@H](CC(C)C)NC(=O)[C@H](CC(C)C)NC(=O)OCc1ccccc1
Outline: as §1

pinometostat = compound: CC(C)N(C[C@H]1O[C@@H](n2cnc3c(N)ncnc32)[C@H](O)[C@@H]1O)[C@H]1C[C@@H](CCc2nc3cc(C(C)(C)C)ccc3[nH]2)C1 [pinometostat]
Outline: as §1

[14] = compound: CC1=C(C(CC(=O)N1)C2=CC=C(C=C2)C(F)(F)F)C(=O)NC3=C(C=C4C(=C3)C=NN4)F
Outline: as §1

[15] = compound: CC1=C(C2=C(C=C1)C(=O)C3=CC=CC=C3N2CCCN)C
Outline: as §1

Chain of UniProt Q8TD22 (Q8TD22 whole entry, looked up): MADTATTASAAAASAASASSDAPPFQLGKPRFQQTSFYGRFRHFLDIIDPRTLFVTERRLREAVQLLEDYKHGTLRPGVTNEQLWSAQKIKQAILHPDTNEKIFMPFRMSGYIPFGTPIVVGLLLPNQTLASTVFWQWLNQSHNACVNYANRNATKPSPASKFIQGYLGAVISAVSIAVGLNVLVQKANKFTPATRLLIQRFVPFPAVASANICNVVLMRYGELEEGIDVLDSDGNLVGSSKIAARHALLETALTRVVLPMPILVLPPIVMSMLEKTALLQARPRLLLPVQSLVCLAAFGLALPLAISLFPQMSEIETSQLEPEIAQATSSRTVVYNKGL
Chain of UniProt Q9BY42 (Q9BY42 whole entry, looked up): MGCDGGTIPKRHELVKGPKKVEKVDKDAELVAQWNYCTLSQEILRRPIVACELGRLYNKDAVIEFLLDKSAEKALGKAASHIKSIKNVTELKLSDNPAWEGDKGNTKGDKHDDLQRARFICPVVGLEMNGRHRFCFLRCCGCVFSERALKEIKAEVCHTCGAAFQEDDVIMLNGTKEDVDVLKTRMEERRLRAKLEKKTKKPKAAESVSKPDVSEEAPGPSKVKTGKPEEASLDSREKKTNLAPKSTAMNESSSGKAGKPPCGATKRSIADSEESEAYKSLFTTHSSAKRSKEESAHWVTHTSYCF
Chain of UniProt Q9NSI8 (Q9NSI8 whole entry, looked up): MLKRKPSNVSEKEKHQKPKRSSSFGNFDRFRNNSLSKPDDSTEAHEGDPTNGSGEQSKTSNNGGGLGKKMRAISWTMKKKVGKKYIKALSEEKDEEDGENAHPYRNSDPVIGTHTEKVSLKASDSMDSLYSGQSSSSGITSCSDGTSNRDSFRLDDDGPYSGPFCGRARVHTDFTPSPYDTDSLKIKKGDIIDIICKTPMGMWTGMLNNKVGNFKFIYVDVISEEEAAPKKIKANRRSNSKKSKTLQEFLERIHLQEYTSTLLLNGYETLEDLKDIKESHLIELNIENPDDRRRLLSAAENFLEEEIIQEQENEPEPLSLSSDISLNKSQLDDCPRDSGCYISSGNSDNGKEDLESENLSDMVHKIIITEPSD
Chain of UniProt Q9P2N5 (Q9P2N5 whole entry, looked up): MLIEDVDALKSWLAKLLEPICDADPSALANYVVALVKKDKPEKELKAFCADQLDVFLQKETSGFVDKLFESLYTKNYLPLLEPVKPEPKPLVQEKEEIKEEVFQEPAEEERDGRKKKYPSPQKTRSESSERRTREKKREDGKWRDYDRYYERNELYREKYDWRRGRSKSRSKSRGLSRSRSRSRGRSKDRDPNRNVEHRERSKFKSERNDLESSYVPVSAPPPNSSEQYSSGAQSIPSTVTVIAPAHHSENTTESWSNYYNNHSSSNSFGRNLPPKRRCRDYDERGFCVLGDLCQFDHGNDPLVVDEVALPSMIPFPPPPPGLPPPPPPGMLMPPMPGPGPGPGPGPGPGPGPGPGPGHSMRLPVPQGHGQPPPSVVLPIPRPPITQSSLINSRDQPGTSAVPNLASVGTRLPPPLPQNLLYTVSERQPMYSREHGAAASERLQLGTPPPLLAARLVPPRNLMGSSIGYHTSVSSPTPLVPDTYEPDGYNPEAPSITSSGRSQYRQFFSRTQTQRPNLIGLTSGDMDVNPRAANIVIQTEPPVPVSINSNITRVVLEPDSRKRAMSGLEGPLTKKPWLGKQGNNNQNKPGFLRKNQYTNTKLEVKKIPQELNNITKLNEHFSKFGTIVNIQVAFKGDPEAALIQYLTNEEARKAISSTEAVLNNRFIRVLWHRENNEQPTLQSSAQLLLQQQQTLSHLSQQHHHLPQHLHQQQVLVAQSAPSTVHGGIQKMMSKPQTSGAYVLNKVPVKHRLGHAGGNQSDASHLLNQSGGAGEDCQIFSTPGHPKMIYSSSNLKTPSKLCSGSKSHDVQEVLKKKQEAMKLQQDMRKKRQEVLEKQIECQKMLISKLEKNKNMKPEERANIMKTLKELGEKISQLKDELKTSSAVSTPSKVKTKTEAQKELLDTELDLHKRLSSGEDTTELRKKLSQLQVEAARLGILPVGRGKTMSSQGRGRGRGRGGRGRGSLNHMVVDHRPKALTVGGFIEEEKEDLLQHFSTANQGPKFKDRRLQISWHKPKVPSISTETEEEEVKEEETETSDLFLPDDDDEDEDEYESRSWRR
Chain of UniProt Q8N0T1 (Q8N0T1 whole entry, looked up): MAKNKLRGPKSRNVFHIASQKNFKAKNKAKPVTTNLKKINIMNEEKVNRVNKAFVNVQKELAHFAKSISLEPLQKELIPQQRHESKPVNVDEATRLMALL
Chain of UniProt Q8IZQ5 (Q8IZQ5 whole entry, looked up): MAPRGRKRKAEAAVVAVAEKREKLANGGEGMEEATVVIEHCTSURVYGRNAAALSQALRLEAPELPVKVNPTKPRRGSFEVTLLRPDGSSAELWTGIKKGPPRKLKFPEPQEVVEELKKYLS
Chain of UniProt O95486 (O95486 whole entry, looked up): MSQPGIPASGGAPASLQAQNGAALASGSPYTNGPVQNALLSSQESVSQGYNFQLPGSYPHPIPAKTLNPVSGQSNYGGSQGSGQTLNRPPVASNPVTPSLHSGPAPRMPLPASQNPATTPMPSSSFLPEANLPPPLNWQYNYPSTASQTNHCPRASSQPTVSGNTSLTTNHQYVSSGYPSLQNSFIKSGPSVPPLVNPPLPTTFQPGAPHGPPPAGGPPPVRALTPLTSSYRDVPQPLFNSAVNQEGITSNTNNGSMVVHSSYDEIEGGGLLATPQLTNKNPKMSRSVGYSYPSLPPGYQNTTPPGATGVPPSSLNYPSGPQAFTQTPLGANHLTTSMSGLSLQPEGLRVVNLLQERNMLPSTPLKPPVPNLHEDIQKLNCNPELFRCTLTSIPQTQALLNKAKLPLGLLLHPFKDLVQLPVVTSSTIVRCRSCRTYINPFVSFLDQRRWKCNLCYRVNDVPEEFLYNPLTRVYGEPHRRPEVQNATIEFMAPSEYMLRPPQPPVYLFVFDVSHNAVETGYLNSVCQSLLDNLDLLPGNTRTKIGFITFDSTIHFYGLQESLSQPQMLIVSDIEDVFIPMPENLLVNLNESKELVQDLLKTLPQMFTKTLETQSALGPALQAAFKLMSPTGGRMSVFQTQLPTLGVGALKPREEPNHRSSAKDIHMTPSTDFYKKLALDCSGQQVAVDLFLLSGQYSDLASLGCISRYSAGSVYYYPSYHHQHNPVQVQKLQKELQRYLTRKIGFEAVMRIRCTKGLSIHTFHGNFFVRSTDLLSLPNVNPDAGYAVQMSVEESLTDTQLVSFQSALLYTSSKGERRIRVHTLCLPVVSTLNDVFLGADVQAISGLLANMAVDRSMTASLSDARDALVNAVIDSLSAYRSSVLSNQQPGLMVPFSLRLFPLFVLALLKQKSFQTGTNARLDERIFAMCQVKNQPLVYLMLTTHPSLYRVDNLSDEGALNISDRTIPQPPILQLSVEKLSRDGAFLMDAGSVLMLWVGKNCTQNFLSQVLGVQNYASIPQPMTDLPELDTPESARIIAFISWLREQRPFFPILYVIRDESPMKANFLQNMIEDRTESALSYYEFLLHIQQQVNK
Chain of UniProt Q5JTH9 (Q5JTH9 whole entry, looked up): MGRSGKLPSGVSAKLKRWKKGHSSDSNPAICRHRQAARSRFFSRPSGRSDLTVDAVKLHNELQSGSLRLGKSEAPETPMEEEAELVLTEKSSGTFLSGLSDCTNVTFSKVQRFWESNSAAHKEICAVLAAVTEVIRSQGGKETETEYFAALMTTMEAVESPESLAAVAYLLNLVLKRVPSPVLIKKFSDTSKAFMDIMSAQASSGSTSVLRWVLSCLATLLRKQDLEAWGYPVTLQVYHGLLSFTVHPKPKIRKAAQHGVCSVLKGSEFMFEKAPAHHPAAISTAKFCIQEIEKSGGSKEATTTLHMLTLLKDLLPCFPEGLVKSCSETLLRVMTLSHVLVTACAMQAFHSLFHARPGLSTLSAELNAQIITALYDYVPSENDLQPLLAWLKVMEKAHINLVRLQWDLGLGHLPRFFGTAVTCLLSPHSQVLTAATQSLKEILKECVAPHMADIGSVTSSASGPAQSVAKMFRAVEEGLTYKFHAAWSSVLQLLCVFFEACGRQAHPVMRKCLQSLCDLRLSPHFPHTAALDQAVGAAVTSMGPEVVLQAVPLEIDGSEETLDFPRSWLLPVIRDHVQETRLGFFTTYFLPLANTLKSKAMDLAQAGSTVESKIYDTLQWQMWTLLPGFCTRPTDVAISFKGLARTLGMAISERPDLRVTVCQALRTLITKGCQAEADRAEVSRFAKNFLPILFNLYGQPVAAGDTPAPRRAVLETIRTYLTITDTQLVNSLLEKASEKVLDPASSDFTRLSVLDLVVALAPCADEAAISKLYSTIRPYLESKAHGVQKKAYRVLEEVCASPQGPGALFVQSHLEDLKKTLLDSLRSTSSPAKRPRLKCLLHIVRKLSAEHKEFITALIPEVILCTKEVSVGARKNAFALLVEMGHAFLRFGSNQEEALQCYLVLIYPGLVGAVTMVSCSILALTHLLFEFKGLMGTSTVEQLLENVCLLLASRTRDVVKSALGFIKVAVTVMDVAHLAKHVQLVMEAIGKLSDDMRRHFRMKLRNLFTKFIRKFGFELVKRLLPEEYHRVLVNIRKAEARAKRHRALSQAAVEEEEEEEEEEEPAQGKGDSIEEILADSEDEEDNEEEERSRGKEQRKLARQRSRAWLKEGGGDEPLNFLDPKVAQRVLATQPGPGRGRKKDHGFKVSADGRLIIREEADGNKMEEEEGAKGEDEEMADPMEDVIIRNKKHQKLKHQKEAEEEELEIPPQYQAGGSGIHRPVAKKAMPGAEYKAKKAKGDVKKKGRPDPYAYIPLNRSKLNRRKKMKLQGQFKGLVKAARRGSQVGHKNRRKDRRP
Chain of UniProt O75792 (O75792 whole entry, looked up): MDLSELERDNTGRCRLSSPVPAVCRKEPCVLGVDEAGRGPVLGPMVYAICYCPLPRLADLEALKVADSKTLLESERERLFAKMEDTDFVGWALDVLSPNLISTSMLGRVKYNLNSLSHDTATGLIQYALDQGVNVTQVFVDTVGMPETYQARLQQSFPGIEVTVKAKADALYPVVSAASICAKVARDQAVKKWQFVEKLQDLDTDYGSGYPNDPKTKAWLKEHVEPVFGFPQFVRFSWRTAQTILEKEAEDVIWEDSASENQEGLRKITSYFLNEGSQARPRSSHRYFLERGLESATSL

| Target | log2 fold change (erlotinib) | log2 fold change [1] | log2 fold change [2] | log2 fold change [3] | log2 fold change [4] | log2 fold change [5] | log2 fold change [6] | log2 fold change [7] | log2 fold change [8] | log2 fold change [9] | log2 fold change (IRAK-1-4 Inhibitor I) | log2 fold change (ibrutinib) | log2 fold change [10] | log2 fold change (ralimetinib) | log2 fold change [11] | log2 fold change [12] | log2 fold change [13] | log2 fold change (pinometostat) | log2 fold change [14] | log2 fold change [15] |
| --- | --- | --- | --- | --- | --- | --- | --- | --- | --- | --- | --- | --- | --- | --- | --- | --- | --- | --- | --- | --- |
| RCC1 isoform 2 (UniProt P18754) | 0.158 | 0.195 | 0.11 | 0.03 | 0.105 | -0.004 | -0.003 | 0.018 | -0.09 | 0.011 | -0.026 | -0.04 | -0.14 | 0 | -0.16 | -0.094 | 0.041 | 0.023 | -0.08 | -0.899 (active) |
| RPS27A (UniProt P62979) | -0.246 | -0.143 | -0.207 | 0.016 | -0.136 | -0.033 | 0.004 | -0.062 | 0.111 | -0.098 | -0.055 | 0.141 | 0.054 | 0.082 | 0.216 | 0.051 | 0.114 | 0.078 | 0.157 | -0.557 (active) |
| RPL31 (UniProt P62899) | -0.145 | -0.174 | -0.444 | 0.055 | -0.052 | -0.02 | -0.047 | -0.011 | 0.087 | -0.215 | -0.168 | -0.021 | 0.138 | 0.1 | 0.052 | -0.013 | 0.14 | 0.273 | -0.006 | -0.625 (active) |
| SELENOH (UniProt Q8IZQ5) | 0.032 | 0.013 | -0.013 | -0.003 | -0.297 (active) | -0.002 | 0.034 | 0.003 | -0.052 | 0.032 | -0.018 | -0.039 | 0.13 | 0.086 | -0.017 | 0.059 | -0.012 | -0.012 | -0.052 | 0.057 |
| RBIS (UniProt Q8N0T1) | -0.051 | 0.015 | -0.038 | 0.044 | 0.007 | 0.031 | -0.121 | -0.083 | 0.037 | -0.093 | -0.038 | 0.019 | -0.109 | -0.021 | 0.083 | -0.001 | 0.281 (active) | 0.044 | 0.066 | -0.478 (active) |
| RBM27 (UniProt Q9P2N5) | 0.034 | 0.079 | 0.003 | 0.022 | -0.039 | -0.01 | -0.067 | 0.022 | -0.061 | -0.128 | -0.123 | 0.023 | -0.338 (active) | -0.045 | -0.063 | -0.479 (active) | 0.042 | 0.028 | 0.088 | 0.05 |
| SFXN5 (UniProt Q8TD22) | -0.077 | 0.09 | -0.02 | 0.082 | -0.003 | 0.023 | 0.081 | -0.001 | -0.066 | -0.045 | 0.225 | -0.048 | -0.013 | -0.001 | -0.175 | -0.083 | 0.187 | 0.03 | 0.008 | 0.09 |
| RARS (UniProt P54136) | 0.023 | 0.011 | -0.169 | -0.007 | 0.019 | 0 | -0.046 | -0.005 | 0.07 | -0.155 | -0.087 | -0.024 | 0.12 | 0.097 | -0.001 | -0.545 (active) | 0.096 | 0.32 | 0.03 | 0.009 |
| RBM8A (UniProt Q9Y5S9) | -0.021 | -0.014 | 0.012 | -0.008 | -0.076 | 0.024 | -0.069 | -0.035 | 0.025 | 0.003 | -0.027 | -0.017 | 0.127 | -0.015 | -0.002 | 0.128 | 0.024 | -0.015 | -0.029 | 0.027 |
| SEC24A (UniProt O95486) | 0.084 | 0.097 | 0.031 | -0.018 | 0.033 | -0.022 | 0.036 | 0.022 | -0.026 | 0.011 | -0.038 | -0.017 | -0.013 | 0.018 | -0.066 | -0.057 | -0.005 | 0.005 | 0.009 | 0.019 |
| RPS12 (UniProt P25398) | -0.115 | -0.082 | -0.072 | -0.001 | -0.021 | -0.002 | 0.008 | -0.02 | 0.027 | -0.05 | -0.063 | 0.036 | 0.051 | 0.043 | 0.003 | 0.036 | -0.024 | 0.024 | 0.095 | -0.314 (active) |
| RTF2 (UniProt Q9BY42) | 0.026 | 0.063 | 0.035 | -0.049 | -0.049 | -0.023 | -0.035 | -0.02 | -0.074 | 0.045 | 0 | -0.096 | -0.017 | -0.022 | 0.032 | 0.164 | 0.098 | -0.059 | -0.025 | -0.054 |
| RNASEH2A (UniProt O75792) | 0.041 | 0.085 | -0.062 | 0.019 | 0.119 | -0.038 | -0.026 | 0.065 | -0.016 | -0.115 | 0 | 0.008 | -0.07 | -0.08 | -0.029 | -0.122 | 0.074 | -0.003 | 0.001 | 0.042 |
| RALY (UniProt Q9UKM9) | 0.018 | -0.072 | -0.541 | 0.189 | -0.144 | 0.154 | -0.11 | 0.038 | 0.008 | -0.22 | -0.315 | 0.001 | -0.21 | -0.029 | 0.055 | -0.101 | 0.083 | 0.129 | 0.068 | -0.311 |
| RRP12 (UniProt Q5JTH9) | 0.074 | -0.3 | -0.172 | 0.028 | -0.04 | 0.038 | 0.166 | 0.205 | 0.079 | 0.054 | -0.018 | -0.1 | 0.201 | 0.331 | 0.006 | 0.272 | 0.243 | 0.315 | -0.051 | -0.107 |
| SAMSN1 isoform 3 (UniProt Q9NSI8) | 0.027 | 0.012 | -0.006 | 0.001 | 0.037 | 0.021 | -0.009 | -0.022 | 0.007 | -0.114 | 0.028 | -0.021 | -0.125 | -0.016 | -0.034 | -0.095 | 0.041 | 0.014 | 0.023 | 0.008 |
